The text below walks through data of PubChem BioAssay.

For assay [1], the system named is PRMT1 (protein arginine N-methyltransferase 1). As to the kind of experiment: small molecules binding arginine methyltransferase PRMT1 – biochemical, small-molecule microarray, 635 nm fluorescence, primary screen (AID 1088).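 Also: binding of Prmt1 protein to compounds spotted on small-molecule microarray slides.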 The note with it: higher = more signal.
A short description of assay [2]: growth effects on S. cerevisiae YJM789 – YJM789 clinical isolate, OD600, 24 h, basal, primary screen (AID 1089).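 Also: growth of clinical yeast isolate S. cerevisiae YJM 789 seeded 1000 cells per well; test concentration not given here.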 The following applies: higher = more signal, called active from +8 up or from −8 down.
Assay [3] can be described thus: S. pombe growth modifiers, basal conditions – strain 972, OD600, 24 h, no modulator, primary screen (AID 1090).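 Also: basal condition with compound alone and no growth modifier present; test concentration not given here.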 The note with it: S. pombe 972 growth, higher = more signal, called active from +8 up or from −8 down.
Assay [4] is described as follows: budding yeast growth modifiers under rapamycin – strain BY4716, OD600, 96 h, primary screen (AID 1091). Also: test concentration not given here. The following applies: S. cerevisiae BY4716 + rapamycin, higher = more signal, called active from +8 up or from −8 down.
Assay [5] concerns the target Torsin-1A-interacting protein 2 (Homo sapiens) (UniProt Q8NFQ8). As to the kind of experiment: small molecules binding lysate-expressed LULL1 – cell lysate, human LULL1 lysate, 635/667 nm fluorescence, primary screen (AID 1092).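 Also: probe is lysate of COS7 cells overexpressing human LULL1; score merges per-feature 667 nm fluorescence with signal-to-noise.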 The note with it: small-molecule microarray, hLULL1 lysate binding, 635 nm fluorescence; higher = more signal.
Assay [6] can be described thus: optical density change of DRC41 E. coli – strain DRC41, OD650, 24 h, E. coli filamentation project, primary screen (AID 1093).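 Also: MC1000 strain lacking acrAB efflux and sulA so SOS filamentation is blocked; test concentration not given here.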 The following applies: E. coli DRC41 growth, higher = more signal, called active from +8 up or from −8 down.
Assay [7] in a line: probe aLefty2 binding to arrayed compounds – biochemical, biotinylated probe, 635/667 nm fluorescence, primary screen (AID 1094).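 Also: score merges spot fluorescence near 667 nm with spot signal-to-noise ratio.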 The note with it: small-molecule microarray, higher = more signal.
For assay [8], the system named is Noggin (protein binding on small-molecule microarray). Briefly: small molecules binding Noggin protein – biochemical, 635/667 nm fluorescence, primary screen (AID 1095).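 Also: score merges 667 nm feature fluorescence with signal to noise over triplicate slides.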 The note with it: 635 nm fluorescence, higher = more signal.
Assay [9] deals with Neurogenic locus notch homolog protein 3 (Homo sapiens) (UniProt Q9UM47). As to the kind of experiment: small molecules binding NOTCH3 protein – biochemical, 635/667 nm fluorescence, primary screen (AID 1096). The following applies: small-molecule microarray, 635 nm fluorescence, higher = more signal.
Sequence of Neurogenic locus notch homolog protein 3 (Homo sapiens) (Q9UM47 whole entry, looked up): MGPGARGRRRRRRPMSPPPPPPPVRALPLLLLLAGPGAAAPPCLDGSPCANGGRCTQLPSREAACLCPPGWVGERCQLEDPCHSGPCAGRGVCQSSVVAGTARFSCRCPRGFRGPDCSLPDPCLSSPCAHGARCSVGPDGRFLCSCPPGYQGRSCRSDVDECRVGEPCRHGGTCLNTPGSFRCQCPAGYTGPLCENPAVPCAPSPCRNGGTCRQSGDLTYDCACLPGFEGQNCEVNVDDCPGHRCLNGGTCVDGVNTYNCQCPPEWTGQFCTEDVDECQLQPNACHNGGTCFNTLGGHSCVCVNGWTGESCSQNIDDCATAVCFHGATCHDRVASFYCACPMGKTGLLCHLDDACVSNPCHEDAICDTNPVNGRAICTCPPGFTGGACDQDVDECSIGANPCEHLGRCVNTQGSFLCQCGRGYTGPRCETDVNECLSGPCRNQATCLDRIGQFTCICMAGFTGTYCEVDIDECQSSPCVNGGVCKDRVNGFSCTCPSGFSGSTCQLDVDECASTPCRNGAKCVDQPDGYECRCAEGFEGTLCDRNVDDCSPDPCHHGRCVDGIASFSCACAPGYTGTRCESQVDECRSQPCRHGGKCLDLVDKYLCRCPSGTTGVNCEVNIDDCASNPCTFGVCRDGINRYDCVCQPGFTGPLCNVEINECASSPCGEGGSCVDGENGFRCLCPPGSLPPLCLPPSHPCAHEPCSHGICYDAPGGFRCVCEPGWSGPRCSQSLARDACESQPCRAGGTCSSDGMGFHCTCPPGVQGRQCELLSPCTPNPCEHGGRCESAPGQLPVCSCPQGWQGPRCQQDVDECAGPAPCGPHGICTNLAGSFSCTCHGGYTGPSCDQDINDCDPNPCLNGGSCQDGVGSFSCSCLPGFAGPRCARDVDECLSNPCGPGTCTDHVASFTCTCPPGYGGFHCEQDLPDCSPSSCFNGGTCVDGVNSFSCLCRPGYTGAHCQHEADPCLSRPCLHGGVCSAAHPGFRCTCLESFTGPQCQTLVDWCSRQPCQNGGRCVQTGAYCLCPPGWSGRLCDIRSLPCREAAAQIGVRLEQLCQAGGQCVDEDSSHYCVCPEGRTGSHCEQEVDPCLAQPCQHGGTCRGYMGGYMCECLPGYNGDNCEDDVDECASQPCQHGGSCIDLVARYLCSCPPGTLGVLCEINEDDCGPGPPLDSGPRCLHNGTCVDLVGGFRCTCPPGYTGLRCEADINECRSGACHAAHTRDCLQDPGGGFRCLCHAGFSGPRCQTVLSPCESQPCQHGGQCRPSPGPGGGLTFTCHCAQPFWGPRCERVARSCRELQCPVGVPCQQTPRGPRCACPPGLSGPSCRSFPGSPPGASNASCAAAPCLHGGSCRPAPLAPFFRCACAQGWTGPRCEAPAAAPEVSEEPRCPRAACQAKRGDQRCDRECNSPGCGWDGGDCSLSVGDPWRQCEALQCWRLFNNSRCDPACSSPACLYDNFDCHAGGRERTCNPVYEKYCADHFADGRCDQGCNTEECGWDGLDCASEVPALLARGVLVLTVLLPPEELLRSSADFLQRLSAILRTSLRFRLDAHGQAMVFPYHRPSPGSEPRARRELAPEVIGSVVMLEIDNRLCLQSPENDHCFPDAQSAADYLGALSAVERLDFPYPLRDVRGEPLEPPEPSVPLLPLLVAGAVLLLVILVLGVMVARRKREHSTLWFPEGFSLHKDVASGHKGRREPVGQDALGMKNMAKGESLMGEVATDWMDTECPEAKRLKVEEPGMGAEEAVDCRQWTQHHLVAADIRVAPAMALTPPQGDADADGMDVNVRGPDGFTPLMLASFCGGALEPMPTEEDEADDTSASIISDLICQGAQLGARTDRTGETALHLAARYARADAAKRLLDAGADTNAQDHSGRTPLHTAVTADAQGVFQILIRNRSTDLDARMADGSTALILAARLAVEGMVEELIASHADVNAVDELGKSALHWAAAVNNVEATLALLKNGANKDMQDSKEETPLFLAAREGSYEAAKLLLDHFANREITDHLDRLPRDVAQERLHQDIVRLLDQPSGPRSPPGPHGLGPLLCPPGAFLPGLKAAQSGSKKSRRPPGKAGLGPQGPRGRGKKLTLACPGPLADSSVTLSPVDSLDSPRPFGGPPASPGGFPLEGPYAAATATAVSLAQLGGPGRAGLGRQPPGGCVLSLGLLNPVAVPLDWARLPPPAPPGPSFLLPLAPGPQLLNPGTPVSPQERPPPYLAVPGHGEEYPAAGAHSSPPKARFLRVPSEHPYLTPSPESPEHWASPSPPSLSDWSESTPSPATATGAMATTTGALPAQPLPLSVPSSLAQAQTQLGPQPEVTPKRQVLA
Assay [10] in a line: probe aEGFR binding to arrayed compounds – biochemical, biotinylated probe, 635/667 nm fluorescence, primary screen (AID 1097).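 Also: probe is a biotinylated anti-EGFR antibody binding compounds printed on slides; score combines fluorescence near 667 nm and signal to noise of each spot.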 The note with it: small-molecule microarray, higher = more signal.
Assay [11] concerns Plasmodium falciparum Sir2 (PF13_0152, Sir2A). As to the kind of experiment: Plasmodium falciparum Sir2A binding compounds – biochemical, small-molecule microarray, 635 nm fluorescence, primary screen (AID 1098).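 Also: score merges spot fluorescence intensity with its signal-to-noise ratio.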 The note with it: fluorescence 635 nm, higher = more signal.
Assay [12] is described as follows: probe aDKK1 binding to arrayed compounds – biochemical, biotinylated probe, 635/667 nm fluorescence, primary screen (AID 1099).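 Also: score merges 667nm spot fluorescence with signal to noise across triplicate slides; reference of the scale not given here.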 The following applies: small-molecule microarray, higher = more signal.
Assay [13] is described as follows: probe aCHRDL2 binding to arrayed compounds – biochemical, biotinylated probe, 635/667 nm fluorescence, primary screen (AID 1100). The following applies: small-molecule microarray, higher = more signal.
Assay [14] can be described thus: change in splice reporter luminescence, either direction, cell-based, HEK293, spliceosome inhibition project, primary screen (AID 1101).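 Also: HEK293 cells carrying a splicing-competent luciferase reporter gene; test concentration not given here.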 The note with it: HEK293 splicing luciferase reporter, 24 h, higher = more signal, called active from +8 up or from −8 down. For orientation: In a reporter assay the amount or activity of a reporter protein is the signal.
Assay [15] concerns the target Fibroblast growth factor 10 (Homo sapiens) (UniProt O15520). As to the kind of experiment: compounds binding fibroblast growth factor 10 – biochemical, small-molecule microarray, 635 nm fluorescence, primary screen (AID 1102). The note with it: FGF10 binding, fluorescence 635 nm, higher = more signal.
Assay [16] relates to glycogen synthase kinase-3 (GSK3A per assay name; protocol says GSK3B). Briefly: compounds binding glycogen synthase kinase-3 – biochemical, small-molecule microarray, 635 nm fluorescence, GSK3A, primary screen (AID 1103). Also: the record names both GSK3A and GSK3B. The following applies: fluorescence 635 nm, higher = more signal.
Assay [17] has as its target Epidermal growth factor receptor (Homo sapiens) (UniProt P00533). As to the kind of experiment: compounds binding epidermal growth factor receptor – biochemical, small-molecule microarray, 635 nm fluorescence, primary screen (AID 1104).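 Also: score merges 667 nm emission intensity with spot signal to noise over triplicate slides.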 The following applies: EGFR binding, higher = more signal.
Assay [18] has as its target Follistatin-related protein 3 (Homo sapiens) (UniProt O95633). Briefly: compounds binding follistatin-related protein 3 – biochemical, small-molecule microarray, 635 nm fluorescence, primary screen (AID 1105).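 Also: score merges emission near 667 nm and signal to noise per printed spot across three slides.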 The note with it: FSTL3 binding, higher = more signal.
Assay [19] concerns the target Dickkopf-related protein 1 (Homo sapiens) (UniProt O94907). Briefly: small molecules binding DKK1 protein – biochemical, small-molecule microarray, 635 nm fluorescence scan, primary screen (AID 1106).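 Also: score merges emission near 667 nm with signal to noise over three replicate slides.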 The note with it: higher = more signal.
The test system of assay [20] is Inhibin beta A chain (activin A). Briefly: small molecules binding activin A – biochemical, small-molecule microarray, 635 nm fluorescence scan, primary screen (AID 1107).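 Also: mouse activin A protein probed at 4.33 µg/mL on printed slides; score merges bound-protein fluorescence near 667 nm with spot signal-to-noise.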 The note with it: INHBA, higher = more signal.

Active and inactive are the calls of the source.

Sequence of Follistatin-related protein 3 (Homo sapiens) (O95633 whole entry, looked up): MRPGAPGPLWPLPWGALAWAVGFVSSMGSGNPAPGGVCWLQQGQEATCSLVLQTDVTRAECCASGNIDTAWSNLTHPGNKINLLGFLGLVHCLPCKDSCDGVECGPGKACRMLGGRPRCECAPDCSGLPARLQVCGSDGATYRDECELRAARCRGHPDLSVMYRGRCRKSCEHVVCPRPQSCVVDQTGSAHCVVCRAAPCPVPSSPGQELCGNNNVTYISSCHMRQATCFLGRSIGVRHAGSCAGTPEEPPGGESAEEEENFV
Sequence of Torsin-1A-interacting protein 2 (Homo sapiens) (Q8NFQ8 whole entry, looked up): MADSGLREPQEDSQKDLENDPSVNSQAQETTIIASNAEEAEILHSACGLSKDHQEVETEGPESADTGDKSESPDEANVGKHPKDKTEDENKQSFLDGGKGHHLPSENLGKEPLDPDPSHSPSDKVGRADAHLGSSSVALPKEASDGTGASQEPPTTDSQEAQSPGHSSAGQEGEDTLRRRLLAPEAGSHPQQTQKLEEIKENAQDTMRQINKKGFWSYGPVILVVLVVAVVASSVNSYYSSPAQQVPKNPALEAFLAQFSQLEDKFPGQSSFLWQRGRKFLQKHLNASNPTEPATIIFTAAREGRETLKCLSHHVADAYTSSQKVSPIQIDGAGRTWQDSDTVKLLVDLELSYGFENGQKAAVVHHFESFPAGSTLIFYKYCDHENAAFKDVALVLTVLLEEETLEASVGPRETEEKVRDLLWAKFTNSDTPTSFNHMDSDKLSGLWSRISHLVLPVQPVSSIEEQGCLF
Sequence of Epidermal growth factor receptor (Homo sapiens) (P00533 whole entry, looked up): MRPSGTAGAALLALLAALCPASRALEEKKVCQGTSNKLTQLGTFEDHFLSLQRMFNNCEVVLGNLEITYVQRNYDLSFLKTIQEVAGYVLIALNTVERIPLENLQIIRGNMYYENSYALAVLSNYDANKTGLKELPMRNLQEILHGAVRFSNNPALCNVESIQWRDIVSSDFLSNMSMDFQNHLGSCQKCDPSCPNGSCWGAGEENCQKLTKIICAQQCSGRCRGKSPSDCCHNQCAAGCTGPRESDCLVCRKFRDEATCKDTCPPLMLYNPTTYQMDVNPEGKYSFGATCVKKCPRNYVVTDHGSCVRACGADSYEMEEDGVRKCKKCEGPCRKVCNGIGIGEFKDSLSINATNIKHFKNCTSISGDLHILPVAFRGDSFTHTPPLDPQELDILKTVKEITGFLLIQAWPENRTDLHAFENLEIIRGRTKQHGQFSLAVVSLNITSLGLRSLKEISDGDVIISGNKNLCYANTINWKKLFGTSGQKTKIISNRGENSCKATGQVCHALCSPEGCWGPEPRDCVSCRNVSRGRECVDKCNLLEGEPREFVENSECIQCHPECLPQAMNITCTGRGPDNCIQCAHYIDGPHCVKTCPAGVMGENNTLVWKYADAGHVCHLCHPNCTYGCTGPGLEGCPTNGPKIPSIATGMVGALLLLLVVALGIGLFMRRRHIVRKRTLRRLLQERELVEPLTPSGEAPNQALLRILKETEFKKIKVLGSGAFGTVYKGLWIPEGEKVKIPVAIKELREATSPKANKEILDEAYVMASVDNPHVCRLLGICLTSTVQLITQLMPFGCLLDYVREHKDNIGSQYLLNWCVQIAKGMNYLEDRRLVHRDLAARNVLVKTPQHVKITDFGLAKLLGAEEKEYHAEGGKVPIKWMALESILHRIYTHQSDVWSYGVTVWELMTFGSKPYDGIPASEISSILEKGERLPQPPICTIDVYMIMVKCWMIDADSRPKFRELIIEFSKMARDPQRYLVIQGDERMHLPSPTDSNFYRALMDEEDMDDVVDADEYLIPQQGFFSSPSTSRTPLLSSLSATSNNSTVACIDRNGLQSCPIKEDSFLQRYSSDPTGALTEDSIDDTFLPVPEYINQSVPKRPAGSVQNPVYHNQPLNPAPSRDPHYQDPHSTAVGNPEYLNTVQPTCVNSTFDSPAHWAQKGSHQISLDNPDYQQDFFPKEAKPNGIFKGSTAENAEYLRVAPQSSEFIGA
Sequence of Dickkopf-related protein 1 (Homo sapiens) (O94907 whole entry, looked up): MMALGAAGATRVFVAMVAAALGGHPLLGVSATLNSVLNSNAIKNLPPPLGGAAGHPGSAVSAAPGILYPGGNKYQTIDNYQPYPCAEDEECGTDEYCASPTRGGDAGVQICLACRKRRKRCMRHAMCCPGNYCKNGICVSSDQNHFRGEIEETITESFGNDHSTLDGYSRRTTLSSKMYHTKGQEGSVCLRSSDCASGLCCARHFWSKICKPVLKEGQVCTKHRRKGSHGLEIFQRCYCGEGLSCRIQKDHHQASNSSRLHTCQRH
Sequence of Fibroblast growth factor 10 (Homo sapiens) (O15520 whole entry, looked up): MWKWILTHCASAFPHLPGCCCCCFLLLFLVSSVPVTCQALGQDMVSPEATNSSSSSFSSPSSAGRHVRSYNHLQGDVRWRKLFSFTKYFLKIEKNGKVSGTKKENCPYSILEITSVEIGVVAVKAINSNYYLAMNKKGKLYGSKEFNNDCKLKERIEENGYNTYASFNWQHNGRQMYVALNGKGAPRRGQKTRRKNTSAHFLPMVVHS

`CCCNC(=O)OC[C@H]1O[C@H](CCON=C2c3cc(OC)ccc3O[C@H](c3cccc(OC)c3)[C@H]2O)C=C[C@@H]1Oc1ccc(OC)cc1`: the composite z-score in [1] was determined as 0.799; in [5], 0.972; in assay [7] it was 0.451; in assay [8], 0.716; in [9], 0.468; in [10] it was 0.0897. Further, the composite z-score is 0.204 in [11]; 0.0079 in assay [12]; -0.0136 in assay [13]; 0.744 in assay [15]; 0.21 in assay [16]; 0.474 in assay [17]. The composite z-score in [18] is 0.54; in [19], 0.273; in assay [20], -0.479. Further, the z-score in assay [2] was -0.409 (inactive); in assay [3] it was 0.464 (inactive); in assay [4] it was 0.479 (inactive); in assay [6], 0.8 (inactive); in assay [14] it was -0.553 (inactive).
On to `CO[C@H]1C[C@@H]2C[C@H](O)CC(CC(=O)O[C@@H](C=CCC(C)C)C[C@@H]3CC[C@H](C)[C@@H](C1)O3)O2`, for which the composite z-score in assay [1] is 1.54; in [5], 1.82; in assay [7], -0.158; in assay [8], 0.506; in assay [9], 1.06; in assay [10], -0.0458. Also, the composite z-score in assay [11] is 1.02; in assay [12], -0.205; in assay [13], -0.594; in assay [15] it was 0.682; in [16], 1.29; in assay [17], 0.595. Also, the composite z-score in [18] turned out to be 0.808; in [19] it was 1.13; in assay [20] it was 0.0531. Further, the z-score in assay [2] was -0.124 (inactive); in assay [3], -0.425 (inactive); in assay [4], -0.414 (inactive); in assay [6], 0.128 (inactive); in assay [14], -0.278 (inactive).
`C[C@@H]1CC[C@H]2C(=O)N3[C@@H](CC[C@@H](C)[C@@H]3c3ccc(Br)cc3)C(=O)N2[C@H]1c1ccc(Br)cc1`: the composite z-score in assay [1] is -0.455; in assay [5], 0.241; in assay [7], -0.0865; in assay [8] it was 0.259; in assay [9] it was 0.305; in [10], -0.0987. The composite z-score in assay [11] is 0.223; in assay [12], -0.339; in [13], -0.355; in [15] it was 0.592; in assay [16] it was -0.0161; in assay [17] it was 0.278. Besides, the composite z-score in [18] came out at 0.384; in assay [19] it was 0.605; in assay [20], 0.22. Besides, the z-score is -0.275 (inactive) in assay [2]; -4.1 (inactive) in [3]; 0.805 (inactive) in [4]; -0.19 (inactive) in [6]; -0.628 (inactive) in assay [14].
As to `CCCC[C@H]1CN2[C@@H](CC[C@@H](C)[C@@H]2c2ccc(Br)cc2)C(=O)O1`, the composite z-score in assay [1] is 1.56; in [5] it was 1.28; in assay [7], -0.109; in assay [8], 0.444; in assay [9], 0.728; in assay [10], -0.0616. Besides, the composite z-score in [11] was 0.801; in [12] it was -0.1; in assay [13] it was -0.442; in assay [15] it was 0.28; in [16] it was 0.707; in assay [17], 0.457. The composite z-score in [18] is 0.562; in assay [19], 0.296; in assay [20] it was 0.0442. For the same molecule, the z-score in [2] is 0.149 (inactive); in assay [3], -16.5 (active); in [4], -0.435 (inactive); in assay [6], 0.0173 (inactive); in [14], 0.541 (inactive).
Take `CCOC(=O)CCN1C(=O)[C@H]2[C@H]3[C@H](O)[C@H](O)CC(=NNC(=O)OCc4ccccc4)[C@H]3CC[C@H]2C1=O`: the composite z-score was -0.0993 in assay [1]; -1.53 in [5]; -0.0515 in assay [7]; 0.608 in assay [8]; 0.032 in assay [9]; -0.103 in assay [10]. The composite z-score in assay [11] is 0.108; in assay [12] it was -0.467; in assay [13], -1.17; in assay [15] it was -0.193; in assay [16] it was -0.296; in assay [17], 0.345. In addition, the composite z-score in [18] was 0.373; in [19], 0.766; in assay [20], 1.62. The z-score in assay [2] is -0.756 (inactive); in assay [3], 0.59 (inactive); in assay [4], -0.596 (inactive); in assay [6] it was -0.287 (inactive); in assay [14], 0.325 (inactive).
